Test results published in PubChem BioAssay AID598 (SRMLSC, 2007).
Screen size: about 85,000 compounds; about 5,100 (6%) were called active. The sample as a whole holds a higher share of actives than the screen did. Values without a mark were called inactive.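 The calls were made as follows: active = viability at or below 40%; inactive = viability above 40%.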

Test: H69AR cell viability reduction – human, 86K library, primary screen (AID 598);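 also: multidrug resistant small cell line overexpressing MRP-1 efflux transporter; 100% = mean luminescence of untreated control wells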
Conditions: H69AR lung tumor viability, ATP luminescence, 72 h; at 10 µM; active compounds read low

| Compound | viability |
| --- | --- |
| Cc1cccc(OCCCC(=O)Nc2ccc(S(=O)(=O)N3CCCC3)cc2)c1 | 89.2% |
| CCOc1cc(NC(=O)c2cnccn2)c(OCC)cc1NC(=O)c1ccc(C)cc1 | 110% |
| CC1Cc2ccccc2N1C(=O)CSc1nc2ccccc2o1 (stereo unspecified) | 74.2% |
| CCN(CC)S(=O)(=O)c1ccc2c3c(cccc13)C(=O)S2 | 69% |
| Cc1ccc(Nc2nc(CSc3nnnn3-c3ccccc3)cc(=O)[nH]2)cc1 | 23.1% (active) |
| COc1ccc(C(=O)Nc2nc(-c3ccc(S(=O)(=O)N4CCOCC4)cc3)cs2)cc1 | 58% |
| COc1ccccc1NC(=O)c1ccc(C)s1 | 92.7% |
| CC1=C(C(=O)Nc2ccccc2)C(c2ccco2)C(C#N)=C(SCC(N)=O)N1 (stereo unspecified) | 91% |
| COCCNC(=O)COc1ccc(C)c(C)c1 | 86% |
| CC(C)C[C@@H](N)c1nnc(SCC(=O)c2ccc(Cl)cc2)o1 | 86.9% |
| CCOC(=O)CSc1nnc(-c2ccncc2)o1 | 95.7% |
| Cc1ccc(N(Cc2ccc(C(=O)Nc3ccccc3C(=O)NCc3ccco3)cc2)S(C)(=O)=O)cc1C | 79.5% |
| O=C(Cn1cnc2ccccc2c1=O)NCC1COc2ccccc2O1 (stereo unspecified) | 104% |
| Cc1ccccc1NC(=O)Cc1nnc(SCC(=O)N2CCN(c3ccccc3)CC2)n1C | 94% |
| COc1ccc(C2C(C(C)=O)=C(O)C(=O)N2c2nccs2)cc1 (stereo unspecified) | 106% |
| O=C(CC(NCCN1CCOCC1)C(=O)O)Nc1cccc(Cl)c1 (stereo unspecified) | 94.2% |
| CC(=O)Oc1ccc(NC(=O)CCC2CCCCC2)c(C(=O)O)c1 | 101% |
| Cc1ccc(NS(=O)(=O)c2c(C)[nH]c(=O)[nH]c2=O)cc1C | 112% |
| Cc1cc(C)c2c(n1)nn1c(N3CCN(c4cccc(Cl)c4)CC3)cc(C)nc21 | 17.6% (active) |
| Cc1ccc(O/C=C2\OC(=O)c3ccccc32)cc1 | 89.6% |
| O=C(c1cn(-c2ccccc2)nc1-c1cccnc1)N1CCCCC1 | 90.8% |
| COc1cc(C(=O)OC(C)C(=O)NCC2CCCCC2)cc(NC(=O)c2ccco2)c1OC (stereo unspecified) | 13.1% (active) |
| COc1ccc(/C(N)=N/OC(=O)Oc2ccccc2)cc1 | 82.6% |

| Compound | viability |
| --- | --- |
| Cc1[nH][nH]c(=O)c1N=Nc1ccccc1 | 91.5% |
| Cc1ccc(Nc2nnc(SCc3ccccc3)s2)cc1 | 98.2% |
| C#CCN1C(=O)C(O)(CC(=O)c2cc(OC)ccc2OC)c2ccccc21 (stereo unspecified) | 17.6% (active) |
| Cc1cc2nc(C)n(CCCNC(=O)Nc3ccccc3)c2cc1C | 91.7% |
| CCn1c(COc2ccc(OC)cc2)nnc1SCC(=O)Nc1cc(OC)ccc1OC | 71.4% |
| CCOc1ccc(C(O)Cn2c(=N)n(CCN3CCCCC3)c3ccccc32)cc1 (stereo unspecified) | 44.7% |
| Cc1ccc(CNC(=O)COc2ccc(S(=O)(=O)NC(C)C)cc2)cc1 | 98.1% |
| O=C1C2N=NN(CC(=O)N3N=C(c4cccc5ccccc45)CC3c3ccccc3)C2C(=O)N1c1ccccc1 (stereo unspecified) | 70.5% |
| Cc1c(-c2ccccc2)nc(N)c(C#N)c1-c1cccs1 | 77% |
| COc1cc2c(cc1OC)C(c1ccc(C)o1)CC(=O)N2 (stereo unspecified) | 85.8% |
| CC(C)Cn1c(N)c(C(=O)NCc2cccs2)c2nc3ccccc3nc21 | 1.75% (active) |
| CC(C)c1nc2oc3c(N4CCN(C)CC4)ncnc3c2c2c1CCC2 | 33.7% (active) |
| Cc1cccc(NC(=O)CN2CCCN(S(=O)(=O)c3ccc(Br)s3)CC2)c1 | 35.9% (active) |
| COC(=O)c1ccccc1NC(=O)CSc1nnnn1C | 95.3% |
| CCC(=O)Nc1sc(C(=O)N2CCCCC2)c(C)c1C#N | 96.9% |
| Cc1cc(NC(=O)CS(=O)(=O)c2cn(C)c3ccccc23)no1 | 78.6% |
| COC(=O)c1cc2nc(-c3ccccc3)cc(C(F)(F)F)n2n1 | 90.6% |
| CCOC(=O)C1=C(CNC2CCCCC2)NC(=O)NC1c1cc(C)ccc1C (stereo unspecified) | 80.5% |
| Cc1[nH]n(-c2ccc([N+](=O)[O-])cc2)c(=O)c1C=NCCN1CCN(C(=O)c2ccccc2F)CC1 | 39.4% (active) |
| COc1ccc(-c2nnc(SCC(=O)c3ccco3)n2-c2ccccc2)cc1 | 91.9% |
| c1ccc(-c2nc(NCc3ccco3)c3ccccc3n2)cc1 | 87.9% |
| Clc1ccc(-n2nnnc2-c2cnc(-c3ccccn3)nc2-c2cccs2)cc1 | 18.2% (active) |
| O=C(Nc1ccc(Sc2ccc(Br)cc2)cc1)c1ccco1 | 54.3% |
